The whole screen tested about 59,000 compounds, of which about 6,500 (11%) were called active. Inconclusive results (about 15%) are left out. Cut-off read from the data, not from the text of the source: active = max dye-equivalent concentration above about 10 nM; inconclusive = mostly about 1.1 nM to 9.6 nM; inactive = weaker than that. The entries come from a sample that favours actives as a whole.

A short description of the assay: qHTS Assay for Spectroscopic Profiling in A350 Spectral Region. The settings on record: Compound autofluorescence, 340/450 nm, Alexa 350 dye-equivalents; hits give high values. For orientation: qHTS replaces the single test concentration by a dilution series.
With `C[N+]1(CCN=C=NC2CCCCC2)CCOCC1`, the max dye-equivalent concentration entry was “inactive”.
Regarding `CCOC(=O)c1c(C)oc2ccc(OCC(=O)N(CC)CC)cc12`, the max dye-equivalent concentration result is “inactive”.
On to `Cc1ccc(S(=O)(=O)Nc2ccccc2CNc2c(C)n(C)n(-c3ccccc3)c2=O)cc1`, for which the max dye-equivalent concentration result is “inactive”.
In the case of `CC(NC(=O)c1cc(-c2ccccc2)on1)c1ccccc1` (centres undefined), the max dye-equivalent concentration result was “inactive”.
With `C=CCSC1=C(C#N)C(c2cc(Br)c(O)c(OC)c2)CC(=O)N1` (centres undefined), the max dye-equivalent concentration entry is “inactive”.
As to `CCc1nnc(NC(=O)CSc2nnc(COc3ccc(C#N)cc3)n2-c2ccccc2)s1`, the max dye-equivalent concentration result is “inactive”.
`O=C(COc1cccc(-n2cnnn2)c1)NCCC1=CCCCC1`: the max dye-equivalent concentration result was “inactive”.
For the compound `CC(C)(C)NCC[C@@H](O)c1cc(C(F)(F)F)nc2c(C(F)(F)F)cccc12`, the max dye-equivalent concentration result was “inactive”.
For the compound `O=S(=O)(NCc1ccccn1)c1ccc(Br)s1`, the max dye-equivalent concentration entry was “inactive”.
Consider `CCOc1ccc2cc(C#N)c(SCC(=O)OC)nc2c1`, for which the max dye-equivalent concentration was 31 nM (active).
As for `CO[C@@H]1/C=C\O[C@]2(C)Oc3c(C)c(O)c4c(O)c(c(CN(C)C)c(O)c4c3C2=O)NC(=O)/C(C)=C\C=C[C@@H](C)[C@@H](O)[C@H](C)[C@@H](O)[C@H](C)[C@H](OC(C)=O)[C@@H]1C`, the entry is “inactive”; as for `CCOC(=O)c1cnc(SCC(=O)NCc2ccco2)nc1N`, “inactive”.
Consider `COc1ccc(Oc2ncc3nc(-c4ccc(F)cc4)c(=O)n(C)c3n2)cc1`, for which the max dye-equivalent concentration result is “inactive”.
Take `CC(=O)/C(C)=N\O`: the max dye-equivalent concentration result is “inactive”.
Consider `COc1ccc2c(c1)C(C)=CC(C)(C)N2C(=O)CNCc1ccc2c(c1)OCO2`, for which the max dye-equivalent concentration entry is “inactive”.
In the case of `COc1ccc(CCNC(=O)C2CCN(c3nn4c(=O)cc(C)nc4s3)CC2)cc1OC`, the max dye-equivalent concentration result was “inactive”.
Regarding `Cc1ccc2[nH]c(=O)c(-c3nc4c(C)cccn4c3NCc3ccco3)cc2c1`, the max dye-equivalent concentration result is “inactive”.
In the case of `O=C1CCCC2=C1C(c1cccs1)n1nc(SCc3ccccc3)nc1N2` (centres undefined), the max dye-equivalent concentration is 110 nM (active).
Regarding `CCCN1Cc2cccc(C(=O)NCc3ccccc3)c2C1=O`, the max dye-equivalent concentration entry was “inactive”.
In the case of `CCCN1CC=C2C(C#N)=C(N)C(C#N)(C#N)C(c3cc(OC)ccc3OC)C2C1` (centres undefined), the max dye-equivalent concentration was 110 nM (active).
As for `Cc1cc(C)cc(N(C(C)C(=O)Nc2c(C)n(C)n(-c3ccccc3)c2=O)S(C)(=O)=O)c1` (centres undefined), the entry is “inactive”.
Turning to `COc1ccc2[nH]c(=O)c(-c3noc(-c4ccc(F)cc4)n3)cc2c1`, the max dye-equivalent concentration is 14 nM (active).
Under `CC1(CCC(=O)OC2CCCCC2)OCCO1` stands “inactive”; under `O=C(NCCc1ccccn1)c1ccc(COc2ccccc2)o1`, “inactive”; under `CC1=C(C(=O)Nc2ccccc2)C(c2cccs2)C(C#N)=C(SCC#N)N1` (centres undefined), “inactive”.
Turning to `COCCn1c(-c2ccc(OC)c(OC)c2)nc2ccccc21`, the max dye-equivalent concentration result is “inactive”.
`O=c1ccc2cc(S(=O)(=O)N3CCN(c4ccccc4)CC3)ccc2o1`: the max dye-equivalent concentration result was “inactive”.
Turning to `Cc1cc(=O)cc(C)[nH]1`, the max dye-equivalent concentration entry is “inactive”.
For the compound `CCCn1c(SCC(=O)N2CCc3ccccc32)nnc1-c1ccncc1`, the max dye-equivalent concentration entry was “inactive”.
Regarding `O=C(c1cccc(F)c1)N1CCC2(CCCN(Cc3ccncc3)C2)CC1`, the max dye-equivalent concentration result was “inactive”.
For `CCNCc1cc2cc(C)ccc2[nH]c1=O`, the max dye-equivalent concentration is 53 nM (active).
Regarding `CC(NCCO)C(=O)C12CC3CC(CC(C3)C1)C2` (centres undefined), the max dye-equivalent concentration was 43 nM (active).
As to `COc1ccccc1-c1nnc(SCC(=O)Nc2ccccc2)o1`, the max dye-equivalent concentration result was “inactive”.
Consider `COCCN1Cc2cccc(C(=O)Nc3ccccc3OC)c2C1=O`, for which the max dye-equivalent concentration result is “inactive”.
Take `Cc1ccc2[nH]c3c(c2c1)CN(C(=O)CN1CCN(c2ccccc2)CC1)CC3`: the max dye-equivalent concentration entry is “inactive”.
`O=P(O)(CP(=O)(c1ccccc1)c1ccccc1)c1ccccc1`: the max dye-equivalent concentration result was “inactive”.
Take `CCN(c1ccccc1)S(=O)(=O)c1cccc(C(=O)O)c1`: the max dye-equivalent concentration result is “inactive”.
With `Cc1csc(NC(=O)NC2(C(F)(F)F)Oc3ccccc3O2)n1`, the max dye-equivalent concentration was 100 nM (active).
As to `CC1Cc2ccccc2N1C(=O)Cn1cnc2ccccc2c1=O` (centres undefined), the max dye-equivalent concentration entry was “inactive”.
As for `COc1ccc2c(c1OC)C(=O)N(c1ncn[nH]1)C2`, the entry is “inactive”; as for `Cc1ccc(-n2ncc3c2ncn2nc(-c4ccco4)nc32)c(C)c1`, “inactive”; as for `COc1cc(OC)cc(C(=O)Nc2ccc(-c3nc4ccccc4o3)c(O)c2)c1`, 310 nM (active).
For the compound `COC(=O)c1sc(NC(=O)c2csc3c2CCCC3)nc1C`, the max dye-equivalent concentration entry is “inactive”.
With `CN(C(=O)c1ccno1)c1nnc(-c2cccnc2)s1`, the max dye-equivalent concentration result is “inactive”.
In the case of `O=C(c1cnccn1)N1CCC[C@@]2(CCN(Cc3ccncc3)C2)C1`, the max dye-equivalent concentration entry was “inactive”.
In the case of `O=c1oc2c(CN3CCCCC3)c(O)ccc2c2c1CCCCC2`, the max dye-equivalent concentration was 13000 nM (active).
Regarding `OCCCNCc1ccccn1`, the max dye-equivalent concentration result was “inactive”.
Under `COc1ccc(CC(=O)Nc2nc3n(n2)C(c2ccccc2)CC(=O)N3)cc1OC` (centres undefined) stands “inactive”; under `Cc1cc(C)c2c(c1)cc(C)c1nnc(SCC(=O)Nc3cc(C)on3)n12`, “inactive”.
With `O=C(CSc1nc2ccccc2o1)N1CCN(c2ccc(Cl)cc2)CC1`, the max dye-equivalent concentration entry was “inactive”.
For the compound `CCOc1cc2c(cc1OCC)C(C(=O)O)C(c1ccc(OC)c(O)c1)N(C)C2=O` (centres undefined), the max dye-equivalent concentration result is “inactive”.
Regarding `Cc1c(S(=O)(=O)O)ccc(N=Nc2c(O)c(C(=O)O)cc3ccccc23)c1Cl`, the max dye-equivalent concentration is 12 nM (active).
Regarding `CCOC(=O)CCC(=O)OCC(=O)NC(C)C1CC2CCC1C2` (centres undefined), the max dye-equivalent concentration entry is “inactive”.
As for `Cc1cc(=O)[nH]c(SCC(N)=O)c1C#N`, the max dye-equivalent concentration entry was “inactive”.
In the case of `CCOC(=O)c1c(C2CC2)csc1NC(=O)CSCc1c(C)noc1C`, the max dye-equivalent concentration entry is “inactive”.
For the compound `CC(NC(=O)CSc1nc2c(cc1C#N)CN(C)CC2)c1ccccc1` (centres undefined), the max dye-equivalent concentration is 26 nM (active).
As to `COc1ccc2nc(N3CCCC(O)C3)c(C#N)cc2c1` (centres undefined), the max dye-equivalent concentration is 130 nM (active).
Regarding `CCOC(=O)c1sc(NC(=O)c2cc(S(=O)(=O)N3CCOCC3)ccc2C)nc1C`, the max dye-equivalent concentration entry was “inactive”.
As for `COc1ccccc1Nc1ncc(C(C)=O)c(C)n1`, the max dye-equivalent concentration entry is “inactive”.
Under `CCCCn1c(SCC(=O)NCC2CCCO2)nc2ccc(N3CCOCC3)cc2c1=O` (centres undefined) stands 71 nM (active); under `O=C(OCc1nnc(-c2ccccc2)o1)c1ccc2c(c1)C(=O)N(CCc1ccccc1)C2=O`, “inactive”.
On to `CN(C)C(=O)c1ccc(-c2cncnc2Nc2ccccc2)cc1`, for which the max dye-equivalent concentration result was “inactive”.
For `O=C(Nc1ccccc1F)c1cc(S(=O)(=O)N2CCCCC2)cs1`, the max dye-equivalent concentration result is “inactive”.
Regarding `CNc1cc(-c2c(C)noc2C)ncn1`, the max dye-equivalent concentration result is “inactive”.
Turning to `CCOc1ccccc1-n1c(SCC(=O)N2CCCC2)nnc1-c1ccoc1C`, the max dye-equivalent concentration entry is “inactive”.
Turning to `CCCNS(=O)(=O)c1ccc(CCC(=O)NCc2cccnc2)cc1`, the max dye-equivalent concentration entry was “inactive”.
For `CCCc1cc(=O)[nH]c(SCc2ccc(C#N)cc2)n1`, the max dye-equivalent concentration result is “inactive”.
For the compound `Cc1cc(=O)[nH]c(SCc2cc(Cl)ccc2OC(F)F)n1`, the max dye-equivalent concentration result was “inactive”.
For `CC(=O)Nc1ccn(Cc2c(F)cccc2Cl)n1`, the max dye-equivalent concentration result is “inactive”.

The values are drawn from PubChem BioAssay AID590 (National Center for Advancing Translational Sciences (NCATS), 2007).
